Screen size: about 54,000 compounds; about 120 (0.22%) were called active. Another 8% or so got no clear call; they are omitted. The call rests on the fitted dose curve; in most records, active means well fitted inhibition curve with a large enough effect; inconclusive means small, poorly fitted or top-dose-only effect, or effect the other way; inactive means flat fitted curve, though single readings scatter. For the sample, actives were picked, then their nearest neighbours and some compounds at random.
biological target: Fumarate hydratase, mitochondrial (Homo sapiens) (UniProt P07954); assay: Identification of activators of human fumarate hydratase by quantitative high-throughput screening; details: FH coupled MDH/diaphorase resazurin fluorescence, 15 min; series mostly up to 79.9 µM; activity change, negative = inhibition: at the top concentration; further: the screen sought activators but most active calls are inhibition curves; nearly all actives have a fitted effect of over 45% in size
Description: Fumarate hydratase (FH) is a metabolic enzyme that is part of the Krebs-cycle, and reversibly catalyzes the hydration of fumarate to malate. Mutations of the FH gene have been associated with fumarate hydratase deficiency (FHD), hereditary leiomyomatosis, renal cell cancer (HLRCC), and other diseases. Currently there are no high-quality small molecule probes for studying human fumarate hydratase. To address this, we developed a quantitative high throughput screening (qHTS) FH assay and screened a total of 57,037 compounds in dose-response. While no inhibitors of FH were confirmed, a series of phenyl-pyrrolo-pyrimidine-diones (12 compounds) were identified as activators of human fumarate hydratase. […] The binding of two compounds from the series to human fumarate hydratase was confirmed by microscale thermophoresis. The low hit rate in this screening campaign confirmed that FH is a "tough target" to modulate, and the small molecule activators of human fumarate hydratase reported here may serve as a starting point for further optimization and development into cellular probes of human FH and potential drug candidates.
For primary high-throughput screen, 3 ul of FH solution (containing 13.33nM human fumarate hydratase, 13.33IU/ml malic dehydrogenase, 0.2mM NAD, 0.067mg/ml diaphorase and 0.067mM resazurin in the assay buffer (50 mM Tris pH 8.0, 5 mM MgCl2, 0.01% Brij 3) was dispensed into each well in a black solid bottom 1536-well assay plate (Greiner Bio-One) using a BioRAPTR FRD dispenser (Beckman Coulter, Brea, CA). A 1536-well pintool dispenser outfitted with 20 nl pins (Wako Automation, San Diego, CA) was used to transfer 20 nL of DMSO-solubilized compound (Cherrypick plates) to each 1536-well assay plate. Each compound was screened at five concentrations: 15 nM, 151 nM, 1.5 uM, 15.4 uM, 76.9 uM. Following compound transfer, plates were incubated in room temperature for 10 minutes. 1 uL of substrate solution containing fumaric acid (160 uM) was dispensed via BioRAPTR FRD to initiate the reaction. Plates were immediately transferred to a ViewLux microplate imager (PerkinElmer, Waltham, MA), and any resulting resorufin fluorescence was measured (exitation/emission, 525/598 nm) at 0 and 15 minutes. The exposure time is 1 second. Fluorescence from each well was normalized using enzyme-free and DMSO-treated control wells on each plate, and changes in fluorescence (delta RFU) were calculated using the difference in fluorescent signal for each well at 15 minutes versus 0 minutes.
On the % scale 0 is the no-effect control and ±100 the full control effect.

Sequence of Fumarate hydratase, mitochondrial (Homo sapiens) (P07954 whole entry, looked up): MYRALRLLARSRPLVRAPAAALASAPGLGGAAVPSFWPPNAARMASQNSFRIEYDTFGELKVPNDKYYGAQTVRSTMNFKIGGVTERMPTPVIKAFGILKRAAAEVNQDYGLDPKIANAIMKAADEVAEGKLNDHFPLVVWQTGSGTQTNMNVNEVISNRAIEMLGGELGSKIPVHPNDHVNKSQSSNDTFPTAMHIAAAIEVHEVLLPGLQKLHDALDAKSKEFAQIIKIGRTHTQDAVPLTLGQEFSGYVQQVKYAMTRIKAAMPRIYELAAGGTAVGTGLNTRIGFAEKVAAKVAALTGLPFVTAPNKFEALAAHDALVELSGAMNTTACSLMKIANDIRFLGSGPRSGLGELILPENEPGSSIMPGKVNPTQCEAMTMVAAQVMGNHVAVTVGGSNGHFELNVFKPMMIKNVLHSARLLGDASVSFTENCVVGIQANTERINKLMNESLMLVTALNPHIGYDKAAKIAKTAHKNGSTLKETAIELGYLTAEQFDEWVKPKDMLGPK

Activity change, negative = inhibition, inactive:
CC(CNC(=O)c1nnc(Cc2cccc(F)c2)o1)c1ccccc1 (stereo not drawn) -6.76%, CC1(C)CCC2(C(=O)OC3OC(COC4OC(CO)C(O)C(O)C4O)C(O)C(O)C3O)CCC3(C)C(=CCC4C5(C)CCC(O)C(C)(C(=O)O)C5CCC43C)C2C1O (stereo not drawn) -1.76% [at 20.6 µM], Cc1cc(Br)ccc1NC(=O)Cn1cnc2sc(C)c(S(=O)(=O)N3CCN(C)CC3)c2c1=O 3.35%, NC1CCC(Nc2cc(-c3cccc(NCc4cccc(F)c4)n3)c(Cl)cn2)CC1 (stereo not drawn) 0.142%, CC(C)CC(c1c(O)c(C=O)c(O)c(C=O)c1O)C1CCC(C)(O)C2CC(C(C)(C)O)CCC12C (stereo not drawn) -6.01% [at 53.3 µM], COC(=O)c1cc(Cl)c(NC(C)=O)cc1OC -1% [at 53.3 µM], Cc1nc2c(C(F)(F)F)cccc2nc1-c1ccc(-c2cccc(S(C)(=O)=O)c2)cc1 0.357%, CC(=O)Nc1c(C)nn(-c2ccccc2)c1N1CCC(C(=O)Nc2cc(Cl)ccc2C)CC1 1.23%, COc1ccc(Cn2ccnc2SCC(=O)Nc2ccc3c(c2)OCO3)cc1 -2.17%, CCC(=O)N[C@@H]1Cc2ccccc2[C@H](c2ccccc2)C1 1.26%, Cc1cc(NC(=O)CSc2ncc(C(=O)Nc3ccc(Cl)cc3)c(=O)n2C)no1 6.78%, Cc1ccccc1C#Cc1ccc(CCC(=O)O)cc1 -7.53%, Cn1c(=O)[nH]c(=O)c2c1nc(NCCc1ccccc1)n2Cc1ccc(F)cc1 -6.91%, CN(Cc1ccccc1)C(=O)CCS(=O)(=O)c1cc(Br)cc2c1N(C(=O)C1CC1)CC2 -0.325%, Cc1cc2nn(-c3ccc(Cl)cc3)nc2cc1NC(=O)C(C)C -5.15%, CC(=O)N1CCCc2cc(S(=O)(=O)N3CCC(C(=O)NCc4ccc(C)cc4)CC3)ccc21 2.25%, C=CC(C)(O)CC/C=C(\C)C(=O)OC1C(O)C(CO)OC(OC(=O)C23CCC(C)(C)CC2C2=CCC4C5(C)CCC(OC6OC(COC7OCC(OC(C)=O)C(O)C7OC7OC(COC(C)=O)C(O)C(O)C7OC(C)=O)C(O)C(O)C6OC6OCC(O)C(O)C6O)C(C)(C)C5CCC4(C)C2(C)C(O)C3O)C1OC1OCC(OC2OCC(O)C(OC3OCC(O)C(O)C3O)C2O)C(O)C1O (stereo not drawn) 3.1% [at 13.5 µM], Cc1ccc(C)c(Cn2c(C(=O)O)c(CNCc3cccs3)c3ccccc32)c1 -18.3%, CCOc1ccc(/C=C(\C#N)c2nc3ccccc3c(=O)[nH]2)cc1OC -13.3%, CCOCCCNC(=O)c1cn(CC(C)C)c(=O)c2c1c1ccccc1n2C -9.65%, CNc1nc(-c2ccc3c(N)n[nH]c3c2)cc(N2CC(C(=O)NC3CCCCC3)CCC2C)n1 (stereo not drawn) 1.2%, CC(CCC1(O)OC2CC3C4CC=C5C[C@@H](O[C@@H]6O[C@H](CO)[C@@H](O[C@@H]7O[C@@H](C)[C@H](O)[C@@H](O)[C@H]7O)[C@H](O)[C@H]6O[C@@H]6O[C@@H](C)[C@H](O)[C@@H](O)[C@H]6O)CC[C@]5(C)C4CC[C@]3(C)[C@@]2(O)[C@@H]1C)CO[C@@H]1O[C@H](CO)[C@@H](O)[C@H](O)[C@H]1O (stereo partly drawn) 0.389% [at 20.6 µM], Cn1c(=O)c2c(n3c4ccccc4nc13)NC(=O)CC2c1cccc(Cl)c1 (stereo not drawn) -25.1%, C[C@@H]1[C@H](O)[C@@H]2OC(=O)C3=C2[C@H](CCC3)[C@@]12C[C@@H](c1ccoc1)OC2=O 1.74% [at 53.3 µM], COc1ccc(NC(=O)c2ccc3nc(CCc4ccccc4)oc3c2)c(OC)c1 -4.07%, COc1ccc(NC(=O)C(c2ccccc2)N2Cc3ccccc3C2=O)cc1 (stereo not drawn) -21.3%, C=C1C2(CCC(=O)OC2(C)C)CC(OC(=O)/C(C)=C/C)C2(C)C13OC14C(=O)OC(C)(C(=O)C12C(=O)OC4C)C3OC(C)=O (stereo not drawn) 6.23% [at 20.6 µM], CCC(COC)n1nnc2c(Nc3ccc(OC)cc3C)nc(C)cc21 (stereo not drawn) -0.898%, Cc1cc(C)c(NC(=O)c2cc3sc(Cl)cc3n2C)c(C)c1 -0.541%, CC1(C)C(=O)N2c3ccccc3C(O)(CC(C(=O)O)n3cnc4ccccc4c3=O)C2N1O (stereo not drawn) 4.36% [at 53.3 µM], Cc1ccc(NC(=O)C2CCCN2S(=O)(=O)c2cccc3cccnc23)c(C)c1 (stereo not drawn) -1.91%, CC1CC2C3CCC4=CC(=O)C=C[C@]4(C)[C@@]3(F)[C@@H](O)C[C@]2(C)[C@@]1(O)C(=O)CO (stereo partly drawn), Cc1cc(C)c(-n2cc(C)c3c(Cl)nc(C)nc32)c(C)c1 -2.66%, CC(=O)OC1CCC2(C)C(CCC3(C)C2CC=C2C4CC(C)(C)CCC4(C)CCC23C)C1(C)C(=O)O (stereo not drawn) -22% [at 53.3 µM], COc1cccc(C(=O)c2sc3nc(-c4ccccc4)cc(C(F)(F)F)c3c2N)c1 -18.3%, COC(=O)c1cc(NC(=O)c2cnc(SC)nc2-c2ccccc2)cc(C(=O)OC)c1 -19.3%, O=C(O)CC1CCC(c2ccc(-c3ccc(Nc4ccc(C(F)(F)F)nc4)cn3)cc2)CC1 (stereo not drawn) -2.5%, CC(Nc1ncnc2nc[nH]c12)c1cc2cccc(Cl)c2c(=O)n1-c1ccccc1 (stereo not drawn) -6.04%, CC/C(=C(/CC)c1ccc(O)c(CN(CC)CC)c1)c1ccc(O)c(CN(CC)CC)c1 -1.42%, Fc1ccc(-c2nc(-c3ccccc3F)[nH]c2-c2ccncc2)cc1 -0.997%, CCOc1ccccc1N(C)C(=O)c1cc2c(s1)-c1ccccc1OC2 -21.1%, CN(C)c1cccc(Oc2cnc(Nc3cccc(O)c3)nc2)c1 -7.76%, N#CSc1cc(SC#N)c(N)nc1N 0.38% [at 20.6 µM], Cc1cc2c(cc1S(=O)(=O)CCC(=O)NCc1ccccc1)OCC(=O)N2 -2.14%, CC(C)C1=CC2C(CC[C@]2(C)O)[C@](C)(O)CC1 (stereo partly drawn) -0.171%, CC1C(=O)OCC2=CCN3CCC(OC(=O)C(C)(O)C1(C)O)C23 (stereo not drawn) 7.92% [at 53.3 µM], O=C(Nc1ccc2nc(SCC(=O)N3CCCc4ccccc43)sc2c1)c1ccc(Cl)cc1 -13.7%, COc1cccc(C(=O)NCc2ccc3c(c2)CCN3C(=O)c2ccncc2)c1 -7.2%, CC1CCC2C(C)(C)C(O)CCC2(C)C12Cc1c(O)cc3c(c1O2)CN(C(CCC(N)=O)C(=O)O)C3=O (stereo not drawn) -1.12% [at 53.3 µM], CCOc1ccc(CC(=O)NCCc2csc3nc(-c4ccccc4F)nn23)cc1 -12.1%, COc1ccc(Cc2nc3ccc(C(=O)NCc4ccccc4Cl)cc3o2)cc1 -18.8%, COc1ccccc1CNc1nc2ccc(Cl)cc2n2cnnc12 -12.9%, NC(=O)c1cnc(NCCc2ccc(O)c(Cl)c2)nc1NCc1ccccc1 -22.4%, COC(=O)c1[nH]c(=O)c2ccccc2c1-c1ccc[nH]1 1.76%, CC1CCC2C(C(=O)O)=CC3C(O)C(C)(C)CC123 (stereo not drawn) 3.29%, CCOC(=O)CNc1nc2ccccc2n2c(C)nnc12 -4.82%, C1CCC[C@H]2CCCN3CC[C@@H](CCCCCC[C@@H]4CCCN5CC[C@@H](CC1)O[C@@H]45)O[C@@H]23 -2.71% [at 0.217 µM], C=CC(C)(O)CO[C@@H]1O[C@H](CO)[C@@H](O)[C@H](O)[C@H]1O (stereo partly drawn) 22.8%, C=C1CCC2C(C)(COC(C)=O)CCCC2(C)C1CCC(C)CC(=O)O (stereo not drawn) -0.374% [at 53.3 µM], C/C=C(\C)C(=O)OC1C=C(C)CC(OC(=O)c2ccc(O)cc2)C2C1(C)CCC2(O)C(C)C (stereo not drawn) -1.59% [at 53.3 µM], COc1cc(OC)c(NC(=O)c2cc(S(=O)(=O)N3CCCC3)cn2C)cc1Cl -2.25%, CC(=O)O[C@@H]1c2c3c(cc(O)c2C(=O)O[C@@H]1C)O[C@@]1(C)[C@@H](O)C[C@H]2C(C)(C)C(=O)C=C[C@]2(C)[C@@H]1C3 -6.54% [at 53.3 µM], COc1ccc(Cl)cc1NC(=O)CSc1nc(=O)[nH]c2c1CCCC2 -10.3%, COc1ccc(-c2nc(C)c(CCNC(=O)c3ccc(C(F)(F)F)cc3)s2)cc1OC 1.18%, Cc1c(O)cc2c(c1O)COC1(O)CCCOC21 (stereo not drawn) 5.93%, CCOc1ccc(CNC(=O)c2cc(-c3ccc(Cl)s3)nc3ccccc23)cc1 12.2%, Cc1ccc(-c2nnc3c4ccccc4c(C)nn23)cc1NC(=O)c1cccc(Br)c1 3.86%, Cc1cccc(N2CCN(c3c(CN4CCCC4)c(=O)oc4ccccc34)CC2)c1C -2.63%, CC1=C(C)C(=O)OC(C(C)C2CCC3C4CC=C5CC(OC6OC(COC7OC(CO)C(O)C(O)C7O)C(O)C(O)C6O)CC(O)C5(C)C4CCC23C)C1 (stereo not drawn) -4.36% [at 20.6 µM], Cc1cccc(N2CCN(C(=O)Cn3ncc4c5ccccc5n(C)c4c3=O)CC2C)c1 (stereo not drawn) -11.6%, CC(=O)N1CCc2cc(S(=O)(=O)NC(Cc3ccccc3)C(=O)NCc3ccc(C)cc3)ccc21 (stereo not drawn) 10.6%, CC(C)(C)OC(=O)N1CCC(c2c(C(=O)NCCc3ccsc3)cnn2-c2ccc(F)cc2F)CC1 -7.51%, CCOc1cc(C(=O)NCCc2csc3nc(-c4ccc(C)cc4)nn23)cc(OCC)c1OCC -0.27%, CC(=O)c1cnc2ccc(-c3cc(Cl)c(O)c(Cl)c3)nc2c1NC1CCC(CN(C)C)CC1 (stereo not drawn) -1.45% [at 0.673 µM], CNc1ccc(-c2nc(-c3ccccc3C)no2)cc1[N+](=O)[O-] 0.855%, CCCN(C(=O)Cn1ncc2c([nH]c3ccc(C)cc32)c1=O)c1ccccc1C -18%, [N-]=[N+]=N[C@]1(CO)O[C@@H](n2ccc(N)nc2=O)[C@@H](O)[C@@H]1O -0.769%, CCOC(=O)c1c(C)n(S(=O)(=O)c2ccc(C)cc2C)c2ccc(NS(=O)(=O)c3ccc(C)cc3C)cc12 -0.0866%
